The full ranking holds about 33,000 sequences; the median of “normalized occupancy” is about 0.075, and the highest 2% start at about 0.095. Only a selection was taken, and the highest values are over-represented in it overall.
molecular target: MaxL homodimer (Homo sapiens, UniProt P61244 1-160); assay: universal protein-binding microarray (PBM); PBS-based mixture, 10 nM His-tagged protein dimer, 2% milk, 200 ng/uL BSA, 50 ng/uL salmon testes DNA, 0.02% TX-100; detection with Alexa 488 anti-His antibody;; high values mean tight binding; conditions: protein: recombinant; tags: C-terminal His-tag (pET21a); chain copies: 2; dsDNA, one strand shown
Sequence (P61244 whole entry): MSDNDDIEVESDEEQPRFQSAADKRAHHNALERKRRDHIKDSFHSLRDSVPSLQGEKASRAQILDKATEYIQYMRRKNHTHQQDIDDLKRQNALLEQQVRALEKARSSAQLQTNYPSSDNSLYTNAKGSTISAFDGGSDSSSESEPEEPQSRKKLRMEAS
How it was run: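 Agilent 4 x 44 K arrays carrying the 'all 10-mer' universal design were incubated with His-tagged protein dimer at 10 nM. Protein that bound was tagged using fluorophore-conjugated anti-His antibody at 10 ng/μL, and a GenePix 4400A scanned the arrays to give an intensity for every 8-mer. Each binding occupancy value expresses an intensity relative to the top-ranked intensity.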

Sequence	binding signal [normalized occupancy]
CGCATGCG	0.133
CATAATTA	0.0816
AGTGCTCA	0.0761
AAGCACGT	0.102
TACGAGGA	0.0793
ACGCGAAG	0.0765
CAAACGTG	0.103
AAACACGT	0.106
CAGAAGAC	0.0718
CATCCCTC	0.0774
ACATGGAC	0.0847
CGAATTCC	0.0757
CAACGTAA	0.0776
ATGCATTA	0.0869
CAAATGCC	0.0743
AACTCACT	0.0726
ATGTGAGG	0.0857
AATGTGCC	0.0816
TATGCTAA	0.0798
CAGTTGCA	0.0721
AACGTTTC	0.0739
TGTAACAA	0.0771
AACATGTG	0.184
GCCTCTCC	0.076
CGCACGCC	0.0878

Sequence	binding signal [normalized occupancy]
ATGATAAG	0.0844
AACCATGC	0.106
GGTACGAC	0.0721
CAACACGA	0.0817
GCAAGGTA	0.0757
AGAACAAT	0.0787
CACGCGGG	0.145
GACAGTAA	0.0794
AGTGACCA	0.0753
ATCATGCC	0.0958
CCCGCGCC	0.0733
ACTCGTGA	0.0957
ACAGCATA	0.0896
CGGACCCC	0.0732
TACGTTGA	0.082
CCGCTTAC	0.0724
ATTGCGCG	0.0747
AATACACG	0.0912
GCGGGTCA	0.0811
ACGACGTG	0.0963
ACTTGTAG	0.073
CCATGCTC	0.0989
ACCACGCT	0.123
GATCCGCA	0.0769
ATCGCGTA	0.0764

Sequence	binding signal [normalized occupancy]
AGAGTGGG	0.0749
ATACGCAC	0.0799
CACGTTGC	0.131
AAATGGTA	0.0806
TACTTATA	0.0836
CTACTGTC	0.0719
CCATGCCC	0.0935
AACCACGG	0.0843
GTCACCTA	0.0725
CCGCGTGC	0.145
CAACACGC	0.0995
CGGCACAA	0.0773
ACACGTGC	0.567
GTCATGAC	0.0806
ACGTGCAT	0.104
AGATGCCG	0.0739
CACATGTC	0.159
TAACTAGA	0.0765
AGCGTGAG	0.091
ATCATGCG	0.105
TAGACACA	0.0829
ATGCGCAC	0.0828
AACACGCT	0.0974
AGGCGTGG	0.098
ATTGGAAC	0.076

Sequence	binding signal [normalized occupancy]
ACACCTGG	0.0881
AACATGAA	0.0878
GTAGTCCA	0.0722
CTCGCCTC	0.0748
AGGTGTAG	0.0785
CAGGCGGG	0.0747
ATATATGC	0.0867
GGCGTCGA	0.0725
ACGCGCGT	0.0896
ATTCCGAC	0.0732
CCACGAGC	0.0889
CCGTCATC	0.0727
CACGCATA	0.0976
ACTTTGAA	0.0759
AGAGCGTG	0.0963
ACGGGGAC	0.0795
CCGTCTAA	0.0757
CCACGTGA	0.482
AAACGAGG	0.081
GCGACGCA	0.0736
GATGACAA	0.0764
ACCGCGCG	0.0856
ATGGGAGC	0.0768
GTTTCCTA	0.0787
CATGCCGA	0.102

Sequence	binding signal [normalized occupancy]
AACGCGGA	0.0818
AACATGCT	0.0905
GAGCTATA	0.0729
AAAGAGCA	0.0761
CATATGGC	0.0994
CTTAGCCA	0.0761
ATGCATGA	0.0997
AATGGGAA	0.0775
AGGGCATA	0.0779
ACCACGAT	0.0936
CAAGAAAC	0.0724
CGCATGAA	0.0861
CGTTGCCA	0.0801
CCTTAGGC	0.0728
ATGTATTC	0.0814
TAGTTGGA	0.0742
GTAGTCTA	0.0723
GAATCCTA	0.0741
TCACCTGA	0.0809
ATAGATGC	0.075
ACACATCA	0.0839
GTCATGGA	0.0831
ACACGCAC	0.0931
CGACATGA	0.0858
CGATTGCA	0.0745

Sequence	binding signal [normalized occupancy]
GCCCCCCC	0.0757
ACAAATTG	0.0753
AGGCATGC	0.1
CTTGTCAC	0.0759
ACTGAATC	0.0726
AGGTGTTA	0.0801
AACGTTGG	0.0767
AACATGTA	0.0923
CTCGTGCC	0.0909
ATGCATCG	0.0835
CAGGGGGA	0.0851
GATGACCA	0.0763
ATGTACGA	0.0873
CACGAGAC	0.1
CTAAGAAA	0.0728
CCATGCGA	0.1
AGCTATAA	0.0785
TGAGAGAA	0.0879
CATGTATC	0.0975
ACTCGTCA	0.0793
GCGAGCAA	0.0723
GCGTGAGC	0.091
CACGCGCG	0.133
AATGTGTA	0.0864
AATGTGAT	0.101

Sequence	binding signal [normalized occupancy]
AGTAGTAG	0.0786
ACCTCGTA	0.0827
CAACCCAC	0.082
ACGTGCTC	0.108
CCTGCGCA	0.0738
TACAGACA	0.0803
CCGTGGAG	0.0796
TGGGTGAA	0.0791
CCGGTGAG	0.0746
AATGTTCC	0.0722
CCACGGGC	0.076
TCGTGGAA	0.0835
AAATTGCA	0.0733
AGCGTGGC	0.108
GGTGCAAA	0.0755
CATCACGA	0.0811
ACGCGCGG	0.0929
CCTTTATA	0.0822
CCTTCAGA	0.0732
ACGTGCGA	0.093
CATGCTAG	0.106
CCCTTATA	0.0809
ACATGGCC	0.0878
ACCAGAAC	0.0763

From publication PMC4242493, “Sequence specificity incompletely defines the genome-wide occupancy of Myc”
